Experimental findings from ChEMBL document CHEMBL4888484, “Replenishing the malaria drug discovery pipeline: Screening and hit evaluation of the MMV Hit Generation Library 1 (HGL1) against asexual blood stage Plasmodium falciparum ,using a nano luciferase reporter read-out” (2022) are described below.

Screen size: about 150,000 compounds; about 540 (0.36%) showed an effect of 50% or more. The entries come from a sample that favours strong results as a whole.

This test concerns Plasmodium falciparum. As to the kind of experiment: Primary screen in NF54 nanoGlo assay, in single point, at 2uM, 72h; a lower Z score goes with more inhibition. Format: functional, Erythrocyte. As to conditions: timepoint 72 hour.
With `Cc1ccsc1-c1nccn1CCNC(=O)c1ccc(F)cc1`, the “% Inhibition” value was -3% and the Z score amounted to 0.58.

Regarding `Cc1cccc(NC(=O)c2c[nH]c3nc(C)ccc3c2=O)c1`, the “% Inhibition” value is reported as 4% and the Z score was -0.5.

For the molecule `O=C1Cc2cc(S(=O)(=O)Nc3ccccc3C(=O)NCc3ccco3)ccc2N1`, the “% Inhibition” value is given as -32% and the Z score is recorded as 3.76.

As to `O=C(c1cccc(C(=O)N2CCN(C(c3ccccc3)c3ccccc3)CC2)c1)N1CCN(C(c2ccccc2)c2ccccc2)CC1`, the “% Inhibition” value is on record as 54% and the Z score is recorded as -11.5.

Regarding `CCC(=O)Nc1cc(NC(=O)N(CC)CC2CCOCC2)ccc1OC`, the “% Inhibition” value worked out at -8% and the Z score is reported as 1.44.

Consider `C[C@H]1CN=C2C=C(N3CCN(C(=O)Nc4ccccc4C(F)(F)F)CC3)N=CN21`, for which the “% Inhibition” value was found to be -11% and the Z score is 1.77.

Turning to `CC(=O)N[C@@H]1CN(Cc2nccn2Cc2ccccc2)C[C@H]1c1nccn1C`, the “% Inhibition” value is 30% and the Z score worked out at -1.12.

Turning to `CCc1nccc(-c2nccn2CCOc2ccccc2F)n1`, the “% Inhibition” value was -5% and the Z score is recorded as 0.87.

As to `c1ccc(-c2nc(CN3CCCCCCC3)cs2)cc1`, the “% Inhibition” value was found to be -10% and the Z score is recorded as 1.49.

As for `Cc1cc(N2C[C@H]3CC[C@@H](C2)[C@H]3N(C)C)nc(Nc2cccc(O)c2)n1`, the “% Inhibition” value was found to be 77% and the Z score is -8.01.

On to `COc1ccc(Cl)cc1-c1cc(C(=O)N2CCOCC2)ccn1`, for which the “% Inhibition” value was 3% and the Z score is reported as -0.54.

As for `CCOc1cc(CNc2ccc3c(c2)OCO3)ccc1OC`, the “% Inhibition” value is given as -1% and the Z score was 0.26.

Consider `COc1cccc(CNS(=O)(=O)c2cc(-c3c(C)nn4c3NC(=O)CCC4=O)ccc2OC)c1`, for which the “% Inhibition” value is 2% and the Z score is listed as -0.21.

Turning to `O=C(c1ccc(O)cc1)N1CCN(Cc2ccccn2)[C@@H]2CS(=O)(=O)C[C@@H]21`, the “% Inhibition” value is 3% and the Z score is listed as -0.42.

With `COc1cc(NC(=O)Cc2ccc(OC)c(OC)c2)ncn1`, the “% Inhibition” value is 8% and the Z score stood at -1.51.

For `CCOc1cccc(CN2CCC(C)(c3noc(C4CCOCC4)n3)CC2)c1`, the “% Inhibition” value is listed as -13% and the Z score is 1.51.

With `Cc1noc(C)c1N(C)C(=O)Nc1cccnc1`, the “% Inhibition” value is on record as -2% and the Z score is 0.36.

For `COc1cccc(NC(=O)Nc2ccc3c(c2)CN(CCc2ccc(OC)c(OC)c2)C(=O)[C@H](C)O3)c1`, the “% Inhibition” value is 0% and the Z score worked out at -0.08.

Consider `COCC1(CNC(=O)CNC(C)=O)CCCC1`, for which the “% Inhibition” value is on record as -5% and the Z score worked out at 0.85.

Consider `CCC(=O)Nc1c(S(=O)(=O)c2ccccc2)c2nc3ccccc3nc2n1[C@@H](C)c1ccccc1`, for which the “% Inhibition” value is -14% and the Z score was found to be 1.29.

For the molecule `COc1cccc(CN2C(=O)c3cc4ccc(OC)cc4n3C[C@@]2(C)C(=O)NC2CCCCCC2)c1`, the “% Inhibition” value is -12% and the Z score was 1.58.

As to `Cc1ccc(-c2nnc(N3CCC4(CCOC4)C3)n2CC2CCCO2)s1` (stereo not drawn), the “% Inhibition” value was -3% and the Z score was found to be 0.32.

For the molecule `COc1ccc(F)cc1S(=O)(=O)N1CCc2noc(N)c2C1`, the “% Inhibition” value was 72% and the Z score is -5.81.

On to `O=S(=O)(Nc1cccc2ccccc12)c1cccs1`, for which the “% Inhibition” value was 35% and the Z score is -3.95.

As to `Cc1cc(=O)n(CC(=O)N2CCCC[C@@H]2CCc2ccccc2)nc1C`, the “% Inhibition” value is -18% and the Z score is on record as 3.31.

On to `Cc1c(C(=O)O)nn(-c2ccc(F)cc2)c1Oc1ccc(NC(=O)CC(C)C)cc1S(=O)(=O)NCC(C)C`, for which the “% Inhibition” value is reported as -16% and the Z score came to 1.93.

As for `CN(C)c1ccc([C@@H](CNC(=O)c2cccc(F)c2)c2c[nH]c3ccccc23)cc1`, the “% Inhibition” value was found to be 2% and the Z score was determined as -0.26.

As for `CCc1nc2c(C(=O)N3CCOc4c(C)cc(C)cc43)ccnc2[nH]1`, the “% Inhibition” value turned out to be 71% and the Z score is -10.67.

Regarding `CCc1cc(=O)[nH]c(-n2nc(C3CC3)cc2NC(=O)C2CCCCC2)n1`, the “% Inhibition” value is on record as 86% and the Z score is -14.68.

On to `O=C(Nc1ccc(Cl)cc1)N1Cc2nc[nH]c2C[C@H]1c1nc(-c2ccc3ccccc3c2)no1`, for which the “% Inhibition” value is reported as 19% and the Z score was found to be -2.22.

On to `COc1ccc(-c2cc3n(n2)C[C@@](C)(C(=O)NCc2ccccc2OC)N(c2cccc(OC)c2)C3=O)cc1`, for which the “% Inhibition” value is reported as 51% and the Z score is on record as -8.04.

For the molecule `CC1(C2CC2)CCN(C(=O)c2csnn2)CC1`, the “% Inhibition” value was 2% and the Z score was determined as -0.37.

Turning to `COc1ccccc1-c1cc2nc(C)cc(N3CCN(CCO)CC3)n2n1`, the “% Inhibition” value is -14% and the Z score stood at 1.98.

Take `Oc1cc(OCc2ccccc2F)ccc1-c1[nH]ncc1-c1ccccc1`: the “% Inhibition” value amounted to 52% and the Z score is reported as -11.1.

For the molecule `O=C(N[C@@H]1C[C@H]1C1CCCCC1)N1CCC(N2CCCCC2)C1` (stereo partly drawn), the “% Inhibition” value stood at -9% and the Z score is on record as 1.45.

With `COC(=O)c1cn(CCc2cn3ccccc3n2)cc2c(O)nnc1-2`, the “% Inhibition” value is -7% and the Z score is 0.84.

Turning to `Cc1cnccc1NCCNC1CCN(c2ccc3c(c2)CCC3)CC1`, the “% Inhibition” value is reported as 85% and the Z score is listed as -13.14.

As for `CNC(=O)[C@@H]1C[C@@H](Nc2ccnc(OC)c2C#N)CN1Cc1ccccn1`, the “% Inhibition” value was 2% and the Z score turned out to be -0.32.

In the case of `CC(=O)Nc1c(-c2ccc(C)cc2)c(C)nn1-c1ccc(C(=O)Nc2cc(C)ccn2)cc1`, the “% Inhibition” value is 59% and the Z score is -6.89.

In the case of `CCc1ncc(CN2CCC[C@H](NC(=O)CN3CCOC3=O)CC2)cn1`, the “% Inhibition” value is given as 9% and the Z score worked out at -1.74.

Take `O=C(C[n+]1ccccc1-c1nc(-c2ccc(Cl)cc2)cs1)c1ccccc1`: the “% Inhibition” value was determined as -7% and the Z score is 1.

For the molecule `CC(=O)N[C@H]1C[C@@H](c2cc(NCCCc3cccnc3)nc(C)n2)C1`, the “% Inhibition” value was determined as -15% and the Z score is 2.91.

Consider `CC(C)n1ccnc1[C@H]1CCCN(C(=O)c2cnc3c(c2)CCCC3)C1`, for which the “% Inhibition” value is reported as 3% and the Z score was found to be -0.26.

In the case of `Cc1ccc([N+]2=C3CCCCCN3C[C@]2(O)c2ccc(OC(F)F)cc2)cc1`, the “% Inhibition” value was -12% and the Z score stood at 1.97.

For the molecule `COc1ccc(Cn2nnc3cc(C(=O)Nc4ccc(C)cc4C)ccc32)cc1`, the “% Inhibition” value was -2% and the Z score came to 0.34.

Regarding `c1ccc(-c2nc(CN3CCc4ccccc4C3)cs2)cc1`, the “% Inhibition” value was -1% and the Z score was 0.12.

Consider `Cc1ccc2c(C3=CCN(C(=O)c4cnc5[nH]c(=O)[nH]c(=O)c5c4)CC3)c[nH]c2c1`, for which the “% Inhibition” value amounted to 6% and the Z score is recorded as -1.15.

In the case of `N#Cc1cccc(CN2Cc3nc[nH]c3C[C@H]2C(=O)NCc2ccco2)c1`, the “% Inhibition” value came to -5% and the Z score was 0.75.

With `Cn1cnc2c(NCC(=O)N3CCN(c4ccccc4)CC3)ncnc21`, the “% Inhibition” value is given as -1% and the Z score was 0.15.

Turning to `Cc1[nH]c(CN2CCC[C@H](c3ncc[nH]3)C2)cc1C#N`, the “% Inhibition” value is -1% and the Z score was 0.23.

Take `CC1=C(C(=O)Nc2ccccc2)[C@H](c2ccc(Cl)cc2)c2c(n(C)c(=O)n(C)c2=O)N1`: the “% Inhibition” value was -3% and the Z score was 0.36.

With `CC(C)Cn1cccc(C(=O)Nc2cn(C)nc2-c2ccco2)c1=O`, the “% Inhibition” value is listed as -9% and the Z score came to 1.12.

`CC(C)(C)CN1C[C@@H](NC(=O)COc2ccc3c(c2)OCO3)CC1=O`: the “% Inhibition” value was -1% and the Z score turned out to be 0.23.

Regarding `COc1ccc(CNc2nc(-c3nnc(-c4ccccc4)o3)nc3ccccc23)cc1`, the “% Inhibition” value is recorded as 55% and the Z score is given as -10.02.

With `COc1ccc(-c2nc3c(cnn3C3CCN(C)CC3)[nH]2)cn1`, the “% Inhibition” value stood at -7% and the Z score is listed as 0.9.

For `NC(=O)c1ncc(Br)cc1N1CCC[C@H](F)C1`, the “% Inhibition” value was -6% and the Z score is recorded as 0.95.

Take `CN(C)c1ccc(NC(=O)Cc2cnn(-c3ccccc3)c2)cn1`: the “% Inhibition” value is -12% and the Z score is recorded as 1.6.

For the molecule `CNc1nc(N2C[C@H](C)[C@@](O)(C3CC3)C2)nc2c1CCC2`, the “% Inhibition” value was found to be 100% and the Z score is recorded as -0.11.

`Cc1ccc(N2CCCC2=O)cc1NC(=O)N1CCC(c2n[nH]cc2C)CC1`: the “% Inhibition” value is listed as -8% and the Z score is 1.78.

Turning to `O=C(c1cccc(C#Cc2ccccc2)c1)N1CCN(C(c2ccccc2)c2ccccc2)CC1`, the “% Inhibition” value was found to be -8% and the Z score is reported as 1.42.

Turning to `Cc1cccc(S(=O)(=O)Nc2ccc3nc(NC(=O)c4ccccc4)sc3c2)c1`, the “% Inhibition” value was 37% and the Z score stood at -0.65.

As for `COc1ccc(-c2cn3cc(-c4ccccc4)c4c3n2CCCC4)cc1`, the “% Inhibition” value worked out at -8% and the Z score is 1.46.

`C[C@@H](C(=O)Nc1c(F)cccc1F)N1CCC(NS(=O)(=O)c2cccs2)CC1`: the “% Inhibition” value is -7% and the Z score is 0.81.

Consider `CC1(C#N)CCN(Cc2cc(C(C)(C)C)[nH]n2)CC1`, for which the “% Inhibition” value was 4% and the Z score is -0.56.

Turning to `COC1(C)CC(N(C)C(=O)[C@@H]2Cc3cncn3C(=O)N2)C1(C)C` (stereo partly drawn), the “% Inhibition” value is -3% and the Z score came to 0.52.

`Cc1nn(-c2nc3ccccc3[nH]2)c(O)c1CCC(C)C`: the “% Inhibition” value is 95% and the Z score is recorded as -12.21.

Regarding `COc1cc(C(=O)Nc2ccc(Nc3ccc(C)nn3)cc2)cc(OC)c1OC`, the “% Inhibition” value was 13% and the Z score came out at -2.29.

For the molecule `CCNC(=O)N1CC[C@H](Oc2ccc3ccccc3n2)C1`, the “% Inhibition” value is listed as 57% and the Z score is listed as -3.

As to `CCC(=O)Nc1ccc(Oc2c(C)c(C(=O)O)nn2-c2ccccc2CC)c(S(=O)(=O)NCC(C)C)c1`, the “% Inhibition” value worked out at 97% and the Z score is reported as -9.77.

For `CCN(C(=O)c1cc(N)ccc1Cl)C(C)C`, the “% Inhibition” value is recorded as 6% and the Z score was -0.81.

For `O=C1N[C@H]2C[C@@H](C(=O)NC[C@H]3O[C@H](CCOc4cc(-c5ccccc5)ccc41)CC[C@@H]3O)N(Cc1ccc(Cl)c(F)c1)C2`, the “% Inhibition” value is reported as 37% and the Z score was -4.16.

For the molecule `Cc1cn2nc(C(=O)NCCc3ccc(S(N)(=O)=O)cc3)cc2c(=O)[nH]1`, the “% Inhibition” value is given as -18% and the Z score amounted to 3.38.

Regarding `CC(=O)N1CCC(N2CCC[C@H](C(=O)c3ccc4c5c(cccc35)CC4)C2)CC1`, the “% Inhibition” value is -11% and the Z score is reported as 1.6.

As to `CC(C)[C@H]1CN(C(=O)c2nc(C(F)(F)F)n3c2CCCC3)CCN1`, the “% Inhibition” value is -15% and the Z score was found to be 1.9.

Turning to `N#Cc1ccccc1OCCN1CCS(=O)(=O)CC1`, the “% Inhibition” value was -3% and the Z score was 0.38.

As for `CCCN1CCCC[C@H]1C(=O)NCCCn1ccnc1`, the “% Inhibition” value is -6% and the Z score amounted to 1.01.

For `Cc1ccc(S(=O)(=O)N(CC(=O)N[C@@H]2C[C@H]3CC[C@@H]2C3)c2cccc(Br)c2)cc1`, the “% Inhibition” value is -15% and the Z score worked out at 2.16.

Regarding `COC(=O)C1=C(c2ccccc2)S/C(=C2/C(=S)C(C)(C)Nc3ccc(C)cc32)S1`, the “% Inhibition” value is recorded as -8% and the Z score is 0.99.

As for `N#C[C@@H](C(=O)c1cc2ccccc2[nH]1)c1nc2ccccc2s1`, the “% Inhibition” value is recorded as 16% and the Z score is recorded as -2.03.

What is called % Inhibition is the drop in the measured response relative to a control, in per cent.
